# Env fusion inh = inhibitors of HIV-1 Env-driven cell-cell fusion, primary screen, HeLa-JRFL effector, CEM21 target cells, luciferase; inhibition, % at 12.3 µM; actives 1.1% (n = 360,000);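 active = mean replicate inhibition score of at least 50 and every replicate individually at or above 50; inconclusive = only one of the two criteria met; inactive = mean below 50 and not all replicates reaching 50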;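 also: 0% = plate neutral controls and 100% = maraviroc near 300 nM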
# PAX8 reporter = inhibitors of PAX8-driven TPO luciferase reporter, primary screen, RMG-I cells, single concentration; SteadyGlo, 24 h; inhibition, % at 12.6 µM; actives 1.2% (n = 360,000); AID 652154, 2013;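 active = mean replicate inhibition at least 60% with every replicate also reaching 60%; inconclusive = only one of the two criteria is met; inactive = mean below 60% and not all replicates reaching 60%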;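 also: luciferase light reporting Pax8 driven TPO promoter activity; plate controls were median of neutral control wells for no effect and mitoxantrone controls for full effect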
# EWS-Fli block = EWS/Fli-driven NR0B1 reporter inhibitors, primary screen, A673 cells, NR0B1 luciferase, luminescence, MLPCN library | viability-normalised | inhibition, % at 12.6 µM | actives 0.67% (n = 350,000);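 active = mean inhibition of at least 50% after viability correction, with every replicate also passing that limit; inconclusive = mean reaches 50% but only one of two replicates passes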;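 also: firefly luciferase signal divided by Alamar Blue viability fluorescence both relative to DMSO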
# FXN GAA850 act = FXN promoter activators, primary screen, cell-based, luciferase luminescence, HEK293 lucGAA850 | HEK293 lucGAA850 FXN promoter luciferase reporter, 24 h; percent of 10 µM SAHA response | activation, % at 6 µM | actives 0.56% (n = 360,000) | AID 540364, 2011;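 active = activation above the average of all compounds screened plus 3 SD, cutoff fixed separately per campaign, cut at about 7.5% in these data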;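 also: 0% = DMSO wells and 100% = 10 µM SAHA wells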
# F508del corr = F508del CFTR correction, initial screen, CFBE line, single point; actives 0.36% (n = 350,000); CFBE cells, YFP halide quenching; stimulated with forskolin plus potentiator P3; % fluorescence drop versus neutral controls; activity (quench increase), % at 7.58 µM; AID 720511, 2013;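 active = mean added fluorescence quench of at least 8% versus neutral control, with both replicates also reaching 8%; inconclusive = only one of the mean or replicate conditions met; inactive = mean below 8% and not both replicates reaching 8%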;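 also: cells transiently co-express mutant CFTR-F508del with the halide-sensitive YFP; corrector assay measuring rescue of mutant channel to the surface after 24 h compound exposure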
# The depositor's hits bear a star; ? = inconclusive; . = not tested or not shown; [ ] = remark or other dose. An excerpt weighted towards active compounds, which were near 2.5% of everything screened.
SMILES,Env fusion inh,PAX8 reporter,EWS-Fli block,FXN GAA850 act,F508del corr
Cc1nc(Nc2nc(CSc3nc4ccccc4[nH]3)cc(=O)[nH]2)nc2ccccc12,161*,102*,.,-9,.
Cc1cc2c(cc(C(=O)OC(C)C(=O)NCc3ccccc3)n2C)o1 (centres undefined),.,-25,3,1,7
Cc1nc(SCc2nc3cc(Cl)c(F)cc3[nH]2)c2oc3ccccc3c2n1,66*,87*,9,-1,1
COc1ccc(NC(=O)N2CCCCN3[C@H](CO)[C@H](c4ccc(C5=CCCCC5)cc4)[C@@H]3C2)cc1,.,11,11,.,-2
CO[C@@H](C(=O)N(C)C[C@H]1OCc2ccccc2-c2c(n(C)c3ccccc23)C(=O)N([C@@H](C)CO)C[C@@H]1C)c1ccccc1,55*[16.7 µM],11,13,.,0
C[C@H]1CN([C@@H](C)CO)C(=O)c2cccc(NC(=O)C3CCCCC3)c2O[C@H]1CN(C)S(C)(=O)=O,62*[16.7 µM],4,-2,.,-1
CC(=O)Nc1sc2c(c1C(c1ccc(Cl)cc1)N1CCOCC1)CCCC2 (centres undefined),.,.,.,2,.
CC1(C)Cc2c(c(-c3ccco3)nc3sc4c(NCCN5CCOCC5)ncnc4c23)CO1,-22,2,6,4,9.7*
CC(C)NC(=O)N(C)C[C@H]1OCCCC[C@H](C)Oc2ccc(NC(=O)NC3CCCCC3)cc2C(=O)N([C@@H](C)CO)C[C@H]1C,-22[16.7 µM],4,5,.,1
Cc1ccc2ccc(C(Nc3ccccc3)c3ccccc3)c(O)c2n1 (centres undefined),6,70*,-15,.,0
O=C(NCc1ccccc1)[C@]1(Cc2ccccc2)N=C(c2ccc(OCCCO)cc2)O[C@@H]1c1ccccc1,36[16.7 µM],94*,30,.,-1
Fc1ccc(-c2csc(-c3cccnc3)n2)cc1F,-35,-32,-64,3,0
COC(=O)C[C@@H]1CC[C@@H]2[C@H](COc3ccc(NC(=O)Nc4ccccc4C)cc3C(=O)N2C)O1,-3[16.7 µM],8,-8,.,-1
C[C@H]1CCCCO[C@H](CN(C)S(=O)(=O)c2ccc(Cl)cc2)[C@@H](C)CN([C@@H](C)CO)C(=O)c2cc(NS(=O)(=O)c3ccc(Cl)cc3)ccc2O1,5[16.7 µM],83*,9,.,3
C[C@H]1CCCCO[C@H](CN(C)C(=O)Nc2ccc(C(F)(F)F)cc2)[C@@H](C)CN([C@@H](C)CO)C(=O)c2cc(NC(=O)Nc3ccccc3)ccc2O1,64*[16.7 µM],81*,-11,.,-3
C[C@H](CO)N1C[C@H](C)[C@H](CN(C)S(=O)(=O)c2ccccc2)Oc2ccc(NC(=O)Nc3ccc4c(c3)OCO4)cc2CC1=O,75*[16.7 µM],.,9,.,1
Cc1ccc(S(=O)(=O)N(C)C[C@H]2Oc3ccc(NC(=O)Nc4ccc(F)cc4)cc3CC(=O)N([C@H](C)CO)C[C@@H]2C)cc1,3[16.7 µM],-9,-4,.,0
Cc1noc(C)c1NC(=O)Nc1ccc2c(c1)CC(=O)N([C@@H](C)CO)C[C@H](C)[C@H](CN(C)Cc1ccc(C(F)(F)F)cc1)O2,-2[16.7 µM],72*,5,.,1
CCC(=O)N1[C@H](CO)[C@H](c2ccccc2)[C@H]1CN(CC)C(=O)c1ccc(F)cc1,.,7,4,.,-1
C[C@@H]1CN([C@H](C)CO)C(=O)c2cc(NS(=O)(=O)c3ccc(Cl)cc3)ccc2O[C@@H](C)CCCCO[C@H]1CN(C)C(=O)Nc1ccccc1,-30[16.7 µM],41,-2,.,-1
COc1cccc(N2CCN(c3nc(C)c(C)c(=O)[nH]3)CC2)c1,-7,8,16,-1,1
Cc1nnc(N2C(=O)c3cccc4c([N+](=O)[O-])ccc(c34)C2=O)s1,-90,18,68*,-1,?
C[C@H]1CN([C@@H](C)CO)S(=O)(=O)c2ccc(-c3ccccc3)cc2O[C@H]1CN(C)Cc1ccccn1,-3[16.7 µM],.,2,.,5
C[C@H]1CN([C@@H](C)CO)C(=O)c2cc(NS(=O)(=O)c3cn(C)cn3)ccc2O[C@@H]1CN(C)C(=O)Nc1ccc(C(F)(F)F)cc1,7[16.7 µM],.,1,.,-3
CO[C@H]1CN(C)C(=O)c2cc(NC(=O)C3CCCCC3)ccc2OC[C@@H](C)N(Cc2nccs2)C[C@H]1C,4[16.7 µM],5,6,.,-1
SMILES,Env fusion inh,PAX8 reporter,EWS-Fli block,FXN GAA850 act,F508del corr
CC(C)NC(=O)N1CC2(C1)[C@H](c1ccccc1)[C@@H](CO)N2Cc1ccccc1,.,-6,-3,.,1
C[C@H](CO)N1C[C@H](C)[C@H](CN(C)S(=O)(=O)c2cccs2)Oc2ccc(NC(=O)CCN3CCOCC3)cc2CC1=O,56*[16.7 µM],-16,1,.,-2
C[C@@H]1CCCCO[C@H](CN(C)Cc2ccncc2)[C@H](C)CN([C@@H](C)CO)C(=O)c2cc(NC(=O)C3CCCCC3)ccc2O1,-68[16.7 µM],67*,?,.,4
COc1ccc(-c2c[n+]3c(n2-c2ccccc2)CCCCC3)cc1,25,56,17,0,0
COc1ccc(NC(=O)Nc2ccc3c(c2)C(=O)N([C@@H](C)CO)C[C@H](C)[C@H](CN(C)S(=O)(=O)c2ccc(Cl)cc2)O3)cc1,66*[16.7 µM],.,6,.,-5
CCCC(=O)Nc1ccc2c(c1)C(=O)N(C)[C@@H]1CC[C@H](CC(=O)NCC(F)(F)F)O[C@@H]1CO2,-11[16.7 µM],2,4,.,-4
C[C@H]1CCCCO[C@@H](CN(C)C(=O)C2CCCCC2)[C@@H](C)CN([C@@H](C)CO)C(=O)c2cc(NC(=O)CCC(F)(F)F)ccc2O1,20[16.7 µM],.,4,.,1
CC(C)NC(=O)Nc1ccc2c(c1)C(=O)N([C@@H](C)CO)C[C@@H](C)[C@H](CN(C)C)O2,12[16.7 µM],-10,.,.,-2
N#CC1=C(N)NC(SCC(=O)Nc2ccccc2)=C(C#N)C12CCCCC2,113*,-4,.,4,.
O=C(N/N=C/c1c(O)ccc2ccccc12)Nc1ccccc1,-3,-33,4,.,2
O=C(Nc1ccc(S(=O)(=O)NC2=NCCCCC2)cc1)c1ccc([N+](=O)[O-])s1,-9,95*,59*,2,-1
COC(=O)c1c(-c2ccsc2)sc2ccc(-c3cc(OC)c(OC)c(OC)c3)cc12,59*,6,9,0,4
COc1cccc(C2CC(=O)Nc3cc4c(cc32)OCCO4)c1OC(C)C (centres undefined),-3,25,-6,-1,-5
COC(=O)c1cc(C)nc2c1C(=O)C(=O)C=C2N1CCOCC1,-1,106*,73*,-13,-4
COc1ccc(C(=O)Nc2cc3c(cc2Cl)OCCCO3)cc1,.,.,.,5,.

# Screening results as filed in PubChem.
